Measured values published in PubChem BioAssay.
Several values for one entry are separate records, joined by “and”; a condition that tells them apart may be missing. Equal entries are not always repeated. Some structures have more than one record in an assay (separate samples or runs), and their calls can disagree. Activity calls are given as the source filed them.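 Rule for the calls, unless noted: active = compound that reduces growth-factor-driven endothelial tube area in a mixed cell culture, no cutoff stated; inactive = the rest.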 Non-standard residues stand in square brackets, D forms with d. Residues, ends and D or L forms follow the SMILES beside them. pGlu = O=C1CC[C@@H](C(=O)O)N1

Key:
[1] = Wnt pathway potentiators raising nuclear beta-catenin – imaging, WNT3A-conditioned medium, mouse C2C12, NPC library, primary screen (AID 1117326; in the data active = nuclear beta-catenin stimulation mostly above about 4.2%, no sharp cut-off; inactive = mostly below about 10%; note: reference of the scale not given here); conditions: stronger effect = higher value
[2] = stimulators of insulin release from INS-1E, primary screen, cell-based, 5 mM glucose, NPC library (AID 1117329;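 active = compound raises insulin release from rat beta cells at 5 mM glucose, no numeric limit stated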; note: reference of the scale not given here); conditions: rat INS-1E insulin secretion, at 10 µM, stronger effect = higher value
[3] = growth inhibition of GSK3B-pretreated HCT116 cells – cell-based, CellTiter-Glo, 0.2 to 20 µM (AID 1117336;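 active = compounds lowering colon cancer cell viability after pretreatment blocking the GSK3B kinase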); conditions: HCT116 viability after GSK3B inhibitor, at 20 µM, stronger effect = higher value
[4] = inhibition of endothelial tube formation, primary screen, imaging, VEGF stimulated, CD31 staining, tube area, NPC library (AID 1117340); conditions: VEGF-stimulated ADSC/ECFC co-culture, at 10 µM, stronger effect = higher value
[5] = GLP1 release stimulators, primary, NCI-H716, NPC library (AID 1117341;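 active = compound raises GLP1 secretion from the human gut endocrine cells, with no numeric limit stated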; note: reference of the scale not given here); conditions: NCI-H716 cells, at 10 µM, stronger effect = higher value
[6] = HCT116 colon cancer cell growth inhibition, primary screen, CellTiter-Glo luminescence, NPC library (AID 1117342;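 active = compounds that lower survival of HCT116 colon cancer cells in the luminescence readout, no numeric limit stated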); conditions: at 20 µM (top of the series)
[7] = reduced SW480 viability measured with CellTiter-Glo, NPC library, primary (AID 1117343;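 active = compounds that lower viability of the colon cancer cells in the luminescence readout, with no numeric limit stated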); conditions: CellTiter-Glo luminescence; at 20 µM (top of the series)
[8] = NPC library primary testing for decreased DLD-1 cell viability via CellTiter-Glo (AID 1117346;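 active = compounds that lower survival of DLD-1 colon cancer cells in the luminescence readout, no cutoff given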); conditions: DLD-1 viability, CellTiter-Glo luminescence; at 20 µM (top of the series)

CCCCCOc1ccccc1/C(=C\SC)n1ccnc1
inactive: nuclear beta-catenin stimulation ([1]; at 10 µM) 0.8% | insulin secretion stimulation [2] 3.4% | viability decrease [3] -71.1% | tube area decrease [4] 30.4% | GLP1 secretion stimulation [5] 3.8%
-0.3%: nuclear beta-catenin stimulation ([1]; stimulation, at 2 µM)
active: inhibition of viability [6] 61.1% | viability decrease (inhibition) [7] 79.6% | viability decrease (inhibition) [8] 99.5%

COc1cc2nc(Cl)nc(N)c2cc1OC
inactive: nuclear beta-catenin stimulation ([1]; at 10 µM) 0.1% | insulin secretion stimulation [2] 2.8% | viability decrease [3] 13.3% | tube area decrease [4] 9.3% | GLP1 secretion stimulation [5] 0.6% | inhibition of viability [6] 22.3% | viability decrease (inhibition) [7] -4.5% | viability decrease (inhibition) [8] 21.8%
-1.5%: nuclear beta-catenin stimulation ([1]; stimulation, at 2 µM)

Cc1cc2nc3c(=O)[nH]c(=O)nc-3n(C[C@H](O)[C@H](O)[C@H](O)COP(=O)(O)OP(=O)(O)OC[C@H]3O[C@@H](n4cnc5c(N)ncnc54)[C@H](O)[C@H]3O)c2cc1C
0.2%: nuclear beta-catenin stimulation ([1]; stimulation, at 2 µM)
inactive: nuclear beta-catenin stimulation ([1]; at 10 µM) -2.2% | insulin secretion stimulation [2] 5.5% | viability decrease [3] -3.6% | tube area decrease [4] -2.4% | GLP1 secretion stimulation [5] -3.7% | inhibition of viability [6] -18.9% | viability decrease (inhibition) [7] 16.1% | viability decrease (inhibition) [8] -48.9%

Nc1ccc(C(=O)Nc2ccccc2N)cc1
1.9%: nuclear beta-catenin stimulation ([1]; stimulation, at 2 µM)
active: viability decrease [3] 39.9% | inhibition of viability [6] 72.5% | viability decrease (inhibition) [7] 64.9%
inactive: nuclear beta-catenin stimulation ([1]; at 10 µM) 10.2% | insulin secretion stimulation [2] -0.6% | tube area decrease [4] 8.5% | GLP1 secretion stimulation [5] 1.1% | viability decrease (inhibition) [8] 29.3%

CCOC(=O)c1cccnc1
active: viability decrease (inhibition) [7] 58.1%
inactive: nuclear beta-catenin stimulation ([1]; at 10 µM) 0.1% | insulin secretion stimulation [2] -2.3% | viability decrease [3] -2.55% | tube area decrease [4] -7.8% | GLP1 secretion stimulation [5] 1.1% | inhibition of viability [6] -17.8% | viability decrease (inhibition) [8] -9.05%
0.3%: nuclear beta-catenin stimulation ([1]; stimulation, at 2 µM)

Cc1cc(O)c2ccccc2c1O
53.2% (active) and 30.1% (inactive): nuclear beta-catenin stimulation ([1]; at 10 µM)
1.1% and -0.7%: nuclear beta-catenin stimulation ([1]; stimulation, at 2 µM)
active: viability decrease [3] 101% and 99.2% | inhibition of viability [6] 102% and 99.5% | viability decrease (inhibition) [7] 142% and 102% | viability decrease (inhibition) [8] 104% and 101%
74.4% (active) and 26.8% (inactive): tube area decrease [4]
inactive: insulin secretion stimulation [2] 5% and 0.4% | GLP1 secretion stimulation [5] -6.3% and -0.9%

C#C[C@]1(O)CC[C@@H]2[C@@H]3CCC4=CCCC[C@@H]4[C@H]3C(=C)C[C@@]21CC
-0.9%: nuclear beta-catenin stimulation ([1]; stimulation, at 2 µM)
active: viability decrease [3] 99.1% | tube area decrease [4] 55.3% | inhibition of viability [6] 99% | viability decrease (inhibition) [7] 102% | viability decrease (inhibition) [8] 101%
inactive: nuclear beta-catenin stimulation ([1]; at 10 µM) 1% | insulin secretion stimulation [2] -1.9% | GLP1 secretion stimulation [5] -7.2%

CC(C)(C)NCC(O)COc1ccc(NC(=O)NC2CCCCC2)cc1 (stereo unspecified)
inactive: nuclear beta-catenin stimulation ([1]; at 10 µM) 1.2% | insulin secretion stimulation [2] 1.65% | viability decrease [3] -5.2% | tube area decrease [4] 9.5% | GLP1 secretion stimulation [5] 2% | inhibition of viability [6] -0.2% | viability decrease (inhibition) [7] -5.6% | viability decrease (inhibition) [8] -1.8%
-0.1%: nuclear beta-catenin stimulation ([1]; stimulation, at 2 µM)

O=C(O)CNC(=O)c1ccccc1
1.4%: nuclear beta-catenin stimulation ([1]; stimulation, at 2 µM)
inactive: nuclear beta-catenin stimulation ([1]; at 10 µM) 1.3% | insulin secretion stimulation [2] -1.9% | viability decrease [3] -9.35% | tube area decrease [4] -7.6% | GLP1 secretion stimulation [5] 4% | inhibition of viability [6] -1.6% | viability decrease (inhibition) [7] 24.7% | viability decrease (inhibition) [8] 2.1%

Cc1ccccc1C(=O)N1CC/C(=N\OS(=O)(=O)O)c2ccc(Cl)cc21
-1.3%: nuclear beta-catenin stimulation ([1]; stimulation, at 2 µM)
inactive: nuclear beta-catenin stimulation ([1]; at 10 µM) 0.7% | insulin secretion stimulation [2] 3.05% | viability decrease [3] 19.7% | tube area decrease [4] -2.3% | GLP1 secretion stimulation [5] 3.1% | inhibition of viability [6] 1.4% | viability decrease (inhibition) [7] -15.6% | viability decrease (inhibition) [8] -6.4%

O=S(O)CO
0.9%: nuclear beta-catenin stimulation ([1]; stimulation, at 2 µM)
inactive: nuclear beta-catenin stimulation ([1]; at 10 µM) 2.1% | insulin secretion stimulation [2] 0.6% | viability decrease [3] -7.1% | tube area decrease [4] 9.9% | GLP1 secretion stimulation [5] -1.1% | inhibition of viability [6] -0.4% | viability decrease (inhibition) [7] -0.9% | viability decrease (inhibition) [8] 2.7%

Cc1ccccc1N=Nc1ccc(N=Nc2c(O)ccc3ccccc23)c(C)c1
inactive: nuclear beta-catenin stimulation ([1]; at 10 µM) 4.6% | insulin secretion stimulation [2] 1.7% | viability decrease [3] 2.6% | tube area decrease [4] 38.9% | GLP1 secretion stimulation [5] -8.5% | inhibition of viability [6] 6.3% | viability decrease (inhibition) [7] 17.9% | viability decrease (inhibition) [8] 15.4%
5.4%: nuclear beta-catenin stimulation ([1]; stimulation, at 2 µM)

CC(C)C[C@H](NC(=O)CNC(=O)[C@H](Cc1ccc(O)cc1)NC(=O)[C@H](CO)NC(=O)[C@H](Cc1c[nH]c2ccccc12)NC(=O)[C@H](Cc1cnc[nH]1)NC(=O)[C@@H]1CCC(=O)N1)C(=O)N[C@@H](CCCN=C(N)N)C(=O)N1CCC[C@H]1C(=O)NCC(N)=O (stereo in doubt)
-0.5%: nuclear beta-catenin stimulation ([1]; stimulation, at 2 µM)
inactive: nuclear beta-catenin stimulation ([1]; at 10 µM) -1% | insulin secretion stimulation [2] -0.4% | viability decrease [3] 0.3% | tube area decrease [4] 19.8% | GLP1 secretion stimulation [5] 6% | viability decrease (inhibition) [7] 11.3% | viability decrease (inhibition) [8] -1.2%
active: inhibition of viability [6] 6.7%

CCNC(=O)[C@@H]1CCCN1C(=O)[C@H](CCCN=C(N)N)NC(=O)[C@H](CC(C)C)NC(=O)CNC(=O)[C@H](Cc1ccc(O)cc1)NC(=O)[C@H](CO)NC(=O)[C@H](Cc1c[nH]c2ccccc12)NC(=O)[C@H](Cc1cnc[nH]1)NC(=O)[C@@H]1CCC(=O)N1 ([pGlu]HWSYGLRP-NHEt)
inactive: nuclear beta-catenin stimulation ([1]; at 10 µM) 0.5% | insulin secretion stimulation [2] -0.8% | viability decrease [3] 32.1% | tube area decrease [4] -2.8% | GLP1 secretion stimulation [5] -2.8% | inhibition of viability [6] 33% | viability decrease (inhibition) [7] 25.1% | viability decrease (inhibition) [8] 29.7%
-0.6%: nuclear beta-catenin stimulation ([1]; stimulation, at 2 µM)
